Records with an inconclusive call do not appear. Where a call stands in place of a potency, no number is given. Calls of active or inactive are those of the source. Calls come from the whole dose curve; as a rule, active = well fitted inhibition curve with a large enough effect; inconclusive = small, poorly fitted or top-dose-only effect; inactive = no such curve, though single readings can be large or run the other way.
Test: Confirmatory screen NINDS Rhodamine qHTS for Zika virus inhibitors (AID 1347161); note: nearly all actives have a fitted effect of over 60% in size
Conditions: purified enzyme assay, Rhodamine110 substrate fluorescence, 15 min; series mostly up to 114 µM
Summary of the method: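 Kinetic fluorescence (Ex 480 nm, Em 540 nm) over 15 min with 1.5 microM Rhodamine110 peptide and 25 nM linked protease.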
Potency is the fitted concentration of half-maximal effect.

SMILES	Potency
C=C[C@H]1[C@H](O[C@@H]2O[C@H](CO)[C@@H](O)[C@H](O)[C@H]2O)OC=C(C(=O)OC)[C@H]1CCOC(=O)c1cc(O)c(O)c(O)c1	10.8 µM (active)
CCCCc1ccc(C(=O)Nc2cc(-c3ccc(Cl)cc3)nn2-c2ccc(Cl)cc2)cc1	inactive
Nc1ncnc2c([C@@H]3N[C@H](CO)[C@@H](O)[C@H]3O)c[nH]c12	inactive
COC(=O)CCC(=O)OC[C@]1(C)CCC[C@@]2(C)C3CC[C@]4(C)C=CC3(CCC12)C4 (some centres undefined)	inactive
